Source: PubChem BioAssay (National Center for Advancing Translational Sciences (NCATS))
The full list was thinned out, with hits kept by preference.
Cycloheximide cs: Cycloheximide Counterscreen for Small Molecule Inhibitors of Shiga Toxin; AID 2314, 2010; cell reporter, cycloheximide protein synthesis inhibition counterscreen; 12% of 300,000 active; max response, %; in the data active = max response mostly above about 13%, no sharp cut-off; inactive = mostly below about 14%; also: read at 38.3 µM for the half of the compounds with a filed dose; 0% is about no effect
Tb PYK inh: qHTS of Trypanosoma Brucei Inhibitors; pyruvate kinase (Trypanosoma brucei), Q57TT1; TbPYK enzyme, Kinase-Glo Plus ATP luminescence, 45 min; Potency, µM (highest dose often 76.8 µM), without a hit: top-dose activity, negative = inhibition, usual class: inhibitors; 0.12% of 410,000 active; active = well fitted curve in the direction sought with a large enough effect; inconclusive = small, poorly fitted or top-dose-only effect, or another doubt; inactive = no such curve, though single readings can be large; an effect the other way counts as inactive or inconclusive; also: potency is read from the fitted curve at half-maximal effect; % is scaled to controls: 0 for no effect and ±100 for the full control effect; nearly all actives have a fitted effect of over 50% in size
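Assay buffer: 50 mM TEA pH 7.2, 100 mM KCl, 10 mM MgCl2, 0.05% BSA, 0.01% Tween-20. Pyruvate kinase from T. brucei plus substrate met compound, then ADP (130 uM final). Luminescence was read post 45 min RT.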
LmPK inhibitor: qHTS Assay for Inhibitors of Leishmania Mexicana Pyruvate Kinase (LmPK). 0.37% of 290,000 active. Potency, µM (titrated, usually from 57.5 µM), for the others: at the top dose activity change, negative = inhibition, usual class: inhibitors. AID 1721, 2009. purified LmPK, Kinase-Glo ATP luminescence, 1 h; active = well fitted curve in the direction sought with a large enough effect; inconclusive = small, poorly fitted or top-dose-only effect, or another doubt; inactive = no such curve, though single readings can be large; an effect the other way counts as inactive or inconclusive; also: potency is read from the fitted curve at half-maximal effect; % is scaled to controls: 0 for no effect and ±100 for the full control effect
Target sequence (Q27686 whole entry, looked up): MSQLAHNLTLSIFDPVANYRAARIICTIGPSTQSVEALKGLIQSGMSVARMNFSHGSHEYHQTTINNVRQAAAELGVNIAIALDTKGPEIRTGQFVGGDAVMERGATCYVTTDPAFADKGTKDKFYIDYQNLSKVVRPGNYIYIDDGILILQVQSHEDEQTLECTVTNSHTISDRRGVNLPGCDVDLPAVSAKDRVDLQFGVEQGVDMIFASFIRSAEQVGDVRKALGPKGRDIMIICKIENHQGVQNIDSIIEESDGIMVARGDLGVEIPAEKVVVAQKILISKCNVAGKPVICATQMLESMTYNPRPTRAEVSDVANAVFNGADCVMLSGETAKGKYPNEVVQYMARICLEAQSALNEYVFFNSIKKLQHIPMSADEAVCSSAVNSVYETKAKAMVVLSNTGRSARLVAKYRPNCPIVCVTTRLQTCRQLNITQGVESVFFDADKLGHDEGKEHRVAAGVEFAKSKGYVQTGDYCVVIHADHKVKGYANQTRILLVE
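Screened at intermediate enzyme activity to detect both inhibitors and activators: LmPK at 0.1 nM, with a 0.5 nM enzyme column as activation reference. PEP 0.5 mM, ADP 0.1 mM; ATP detected by luminescence after 1 h.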
NS1 inh: qHTS Assay for Inhibitors of Influenza NS1 Protein Function; 0.4% of 270,000 active; AID 2326, 2010; Potency, µM (top dose mostly 46.1 µM), for the others: top-dose activity, positive = more growth; also: potency is read from the fitted curve at half-maximal effect; actives are rising curves; nearly all actives have a fitted effect of over 50% in size
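OD600 was taken as the measure of yeast growth restored by compound in an NS1-expressing S. cerevisiae strain. Cells had been washed out of glucose medium and diluted 1:100 into galactose -URA medium, pH 6.0.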
Shiga inhibitor: A qHTS for Small Molecule Inhibitors of Shiga Toxin; Vero cells, Shiga toxin protein synthesis inhibition reporter; inhibition, % at 38.7 µM; 9.2% of 290,000 active; AID 2315, 2010; in the data active = inhibition mostly above about 28%, no sharp cut-off; inactive = mostly below about 43%; also: 0% is about no effect
SARS PLpro yeast: qHTS of Yeast-based Assay for SARS-CoV PLP; S. cerevisiae expressing SARS-CoV PLpro, growth rescue; 0.19% of 330,000 active; Potency, µM (titrated, usually from 32.9 µM), without a hit: at the top dose activity, positive = growth rescue, most hits filed as activators; also: potency is read from the fitted curve at half-maximal effect; 0% is about no effect; nearly all actives have a fitted effect of over 55% in size
* = called active by the depositor; ? = inconclusive; · = no result shown; [ ] = dose if it differs, or a comment. Unless noted, calls follow the shape of the full dose curve.

SMILES	Cycloheximide cs	Tb PYK inh	LmPK inhibitor	NS1 inh	Shiga inhibitor	SARS PLpro yeast
CCCCc1nc(N2CCN(C(=O)c3ccco3)CC2)c(C#N)c2c1CCCC2	21*	7%	0%	-33%	63*	-8%
Oc1ccc(/C=N/Nc2ccc(C(F)(F)F)cn2)cc1	37*	-18%	1%	·	124*	-2%
CC(=O)c1cccc(NC(=O)NC(C)C2CCCO2)c1 (configuration not stated)	3	-1%	-1%	-2%	-5	3%
COc1ccc(C(=O)CN2C(=O)c3ccccc3C2=O)cc1	30*	-1%	0%	1%	58*	1%
CC1CCN(c2nc(-c3ccc(C(C)(C)C)cc3)nc3ccccc23)CC1	·	-2%	·	·	·	·
O=C(C1CC(=O)N(c2ccc3c(c2)OCCO3)C1)N1CCN(Cc2ccccc2F)CC1 (configuration not stated)	·	0%	·	·	·	-10%
CCN(CC)C(=O)c1cc2c(=O)n3cccc(C)c3nc2s1	27*	-5%	-3%	-8%	42	1%
Cn1c(SCC(=O)N2CCCC2)nc2c(c1=O)SCC2	·	1%	·	·	·	·
CCN(CC)C(=O)c1sc2c(c1C)c(=O)n(-c1ccc(Cl)c(Cl)c1)c(=O)n2Cc1ccccc1C#N	·	0%	·	·	·	·
N#Cc1ccc(-c2csc(NC(=O)c3cc(-c4cccs4)nc4ccccc34)n2)cc1	-1	-2%	-1%	-4%	-13	-1%
CCOC(=O)c1ccc(S(=O)(=O)N2CCN(C3CC(=O)N(c4ccc(OC)cc4)C3=O)CC2)cc1 (configuration not stated)	·	2%	·	·	·	·
COc1ccc(N=Cc2nc(-c3ccccc3)oc2OC(C)=O)cc1	-1	1%	2%	-3%	14	0%
COc1ccccc1OCC(=O)NC1CCCCCCC1	·	9%	·	·	·	-11%
CNC(=S)N1N=C(c2ccc(C)cc2)CC1c1ccc(N(C)C)cc1 (configuration not stated)	43*	-6%	4%	·	86	0%
CCOc1ccc(S(=O)(=O)NNC(=O)c2cc3ccccc3o2)cc1	1	7%	-1%	3%	-8	-1%
CCN(CC)c1ccc(C(=O)OCC(=O)Nc2cc(C)on2)cc1	·	2%	·	·	·	-6%
COc1cccc(C=O)c1OCCCOc1cccc2cccnc12	38*	4%	2%	-21%	66*	0%
O=C(Cc1ccc(Br)cc1)N1CCN(c2ccc(F)cc2)CC1	-4	-5%	1%	-108%	-8	0%
CCOCC(=O)Nc1ccc(C(=O)Nc2ccccc2Cl)cc1	26*	·	-1%	-5%	31	-2%
CCN(CC)CCOc1ccc(Nc2ncc3cc(-c4c(Cl)cccc4Cl)c(=O)n(C)c3n2)cc1	·	4%	·	·	·	·
CCN(C(=O)C1CCC(CNS(=O)(=O)c2cccc3nsnc23)CC1)c1ccccc1 (configuration not stated)	·	1%	·	·	·	·
O=C(N/N=C/c1ccc(OCc2ccccc2)cc1)c1cc[n+](Cc2ccccc2)cc1	20*	4%	-3%	-30%	37*	9%
C/C(=N\NC(=O)c1ccc(F)cc1)c1ccc(NC(=O)Cc2ccccc2)cc1	41*	0%	-10%	4%	90*	0%
CC(C)c1ccc(/C=C/c2[nH]c(=O)[nH]c(=O)c2[N+](=O)[O-])cc1	13*	0%	-2%	-15%	19*	3%
NC(=O)c1ccc(NC(=O)COC(=O)CCN2C(=O)c3ccccc3C2=O)cc1	·	0%	·	·	·	6%
SMILES	Cycloheximide cs	Tb PYK inh	LmPK inhibitor	NS1 inh	Shiga inhibitor	SARS PLpro yeast
C/C(=N\NC(=O)C1CCCC1)c1ccc(C(C)C)cc1	24*	0%	-2%	4%	52*	3%
O=C(CSc1nnc(NC(=O)Cc2ccccc2)s1)NCC1CCCO1 (configuration not stated)	-3	-12%	13%[11.5 µM]	·	-4	4%
Cc1cc(C)nc(SCCN(C)C)n1	1	-5%	2%	2%	8	0%
O=C(N/N=C/C=C/c1ccccc1)NC1CCCCC1	16*	-2%	2%	-50%	43	-2%
C/C(=N\NC(=S)Nc1cc(S(=O)(=O)N2CCOCC2)ccc1Cl)c1ccccc1F	59*	-21%	-2%	?	75*	-6%
O=C(N/N=C/c1ccncc1)c1ccccc1	21*	-9%	-7%	-1%	55*	1%
CCCCCn1cnc2c(sc3nc4c(cc32)CSC(C)(C)C4)c1=O	61*	1%	1%	8%	150*	-11%
COc1ccc(C)cc1NS(=O)(=O)c1ccc2oc(=O)c3ncn(C)c3c2c1	·	-14%	·	·	·	·
O=C(Nc1ccc2nc(SCCOc3ccccc3Cl)sc2c1)c1cccs1	·	-1%	·	·	·	·
Cc1ccccc1NC(=S)c1ccc2ccccc2n1	48*	-9%	1%	2%	97*	-25%
CCC1CC=CC2C1C(=O)N(Cc1ccccc1)C2c1ccc(OC)c(Cl)c1 (configuration not stated)	6	·	·	·	-2	·
COc1cc2c(cc1NC(=O)C(C)NCc1ccccc1)oc1ccccc12 (configuration not stated)	64*	3%	7%	-46%	76*	-52%
COc1ccccc1-c1ccc(=O)n(CC(=O)NCc2ccco2)n1	9	0%	-2%	·	18	-5%
O=C(CSc1nc(=O)[nH]c2c1CCCC2)NCc1ccccc1Cl	·	-7%	·	·	·	·
CC[C@@]1([C@@H]2O[C@@H]([C@H]3O[C@@](O)(CO)[C@H](C)C[C@@H]3C)C[C@@H]2C)CC[C@H]([C@]2(C)CC[C@]3(C[C@H](O)[C@@H](C)[C@@H]([C@@H](C)[C@@H](OC)C(C)C(=O)O)O3)O2)O1 (some centres not stated)	6	·	·	·	23	·
COc1ccc(/C=N/N2CCN(c3ccccc3OC)CC2)cc1Br	30*	5%	-1%	-21%	·	-3%
O=C1NC(=S)N/C1=C/c1cccc2ccccc12	29*	-22%	-4%	-2%	89*	-1%
Cn1ncc([N+](=O)[O-])c1C(=O)Nc1ccc2c(c1)OCCO2	33*	-4%	0%	-4%	54*	0%
C/C(=N\NC(=O)c1ccc2c(c1)OCO2)c1ccc(NS(C)(=O)=O)cc1	·	-3%	·	·	·	·
COc1cccc(/C=N/NC(=O)c2[nH]nc3c2CCc2ccccc2-3)c1	-3	7%	1%	-6%	-8	-2%
Cc1cc(C=C2C(=O)NC(=O)NC2=O)c(C)n1-c1ccc2c(c1)OCO2	-3	9%	-17%	19%	-5	6%
O=C(O)c1ccc(NC(=S)NC(=O)c2ccc(-c3ccccc3)cc2)cc1	45*	-11%	-6%	·	48	0%
O=Cc1c(OCc2ccccc2)ccc2ccccc12	47*	1%	-4%	-75%	78*	-4%
Nc1nnc(SCCOc2cccc(Br)c2)s1	11	-3%	1%	-59%	46	-27%
CO/C(N)=C(\C#N)N=Cc1ccccc1Cl	21*	0%	-6%	·	49	-2%
CC(c1ccco1)N(C(=O)c1ccc(Cl)s1)c1ccccn1 (configuration not stated)	19*	-1%	2%	-11%	43*	2%
